Measurements from PubChem BioAssay (Tox21).
Records with an inconclusive call do not appear. The source made the active and inactive calls. Unless noted, the call rests on the fitted dose curve; in most records, active means well fitted curve in the direction sought with a large enough effect in the repeat runs; inconclusive means weak or mixed curves; inactive means no such curve, though single readings can be large; an effect the other way counts as inactive or inconclusive. Where a SMILES comes first, the peptide text is derived from it. [ ]: non-standard residue; d: D form. pGlu = O=C1CC[C@@H](C(=O)O)N1

Assays:
[1] = qHTS assay to identify small molecule antagonists of the vitamin D receptor (VDR) signaling pathway - cell viability counter screen (AID 743225); further: on the % scale 0 is the no-effect control and ±100 the full control effect; nearly all actives have a fitted effect of over 50% in size
Summary of the method: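 VDR-bla HEK 293T cells, 4 h pre-incubation at 37C, then compound plus 1-alpha,25-dihydroxyvitamin D3 (3 nM final) for 16 h. After the beta-lactamase FRET read, CellTiter-Glo was added to the same wells; luminescence after 30 min at room temperature.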

[2] = qHTS assay to identify small molecule agonists of the NFkB signaling pathway - cell viability counter screen (AID 1159515; calls by dose curve; further: series mostly up to about 61 µM; on the % scale 0 is the no-effect control and ±100 the full control effect; nearly all actives have a fitted effect of over 55% in size)
Summary of the method: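 Parallel cytotoxicity counter screen in ME-180 cells carrying an NFkB-response-element beta-lactamase reporter, 2,000 cells/well. Compound exposure lasted 5 hr at 37 C, 5% CO2. Cell viability was quantified by CellTiter-Glo luminescence.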

[3] = qHTS assay to identify small molecule agonists of the endoplasmic reticulum stress response signaling pathway (AID 1159516; active means well fitted activation curve with a large enough effect in the signal ratio in the repeat runs, not every such curve was filed as active; the % refers to the signal ratio; further: on the % scale 0 is the no-effect control and ±100 the full control effect)
Summary of the method: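 Using a HeLa line with an ESRE-driven beta-lactamase gene, agonist activity was measured by FRET substrate fluorescence (460 and 530 nm emission) after cells were treated with compounds for 5 hr at 37 C and 5% CO2.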

[4] = qHTS assay to identify small molecule agonists of the endoplasmic reticulum stress response signaling pathway - cell viability counter screen (AID 1159517; calls by dose curve;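 further: HeLa cells carrying an ER stress response element beta-lactamase reporter; series mostly up to about 61 µM; on the % scale 0 is the no-effect control and ±100 the full control effect; nearly all actives have a fitted effect of over 50% in size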)
Summary of the method: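 In parallel with the ESRE reporter read, cytotoxicity was scored by CellTiter-Glo luminescence (30 min, room temperature) on HeLa ESRE-bla cells dosed for 5 hr.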

[5] = qHTS assay to identify small molecule antagonists of the retinoid-related orphan receptor gamma (ROR-gamma) signaling pathway - cell viability counter screen (AID 1159520); further: on the % scale 0 is the no-effect control and ±100 the full control effect; nearly all actives have a fitted effect of over 50% in size
Summary of the method: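 Tet-on ROR gamma CHO cells were given compounds for 2 hr, then doxycycline hyclate at 1 uM final, and incubated 16 hr at 37 C. Viability was measured as ATP content by CellTiter-Glo luminescence.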

[6] = target: Nuclear receptor ROR-gamma (Homo sapiens) (UniProt P51449); experiment: qHTS assay to identify small molecule antagonists of the retinoid-related orphan receptor gamma (ROR-gamma) signaling pathway (AID 1159521;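 further: CHO cells with doxycycline inducible ROR-gamma driving an RORE luciferase reporter; top concentration of the series differs between compounds; on the % scale 0 is the no-effect control and ±100 the full control effect; nearly all actives have a fitted effect of over 50% in size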)
Summary of the method: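 Tet-on RORγ CHO cells carrying a ROR response element–luciferase reporter were pretreated with compounds for 2 h, then induced with 1 uM (final) doxycycline hyclate for 16 h at 37 C. Antagonism was read as decreased ONE-Glo luminescence.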

[7] = qHTS assay to identify small molecule agonists of the AP-1 signaling pathway - cell viability counter screen (AID 1159525; calls by dose curve; further: nearly all actives have a fitted effect of over 55% in size)
Summary of the method: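 Same-well cytotoxicity counter screen of the Tox21 10K library in ME-180 cells. The readout is ATP-dependent luminescence after 5 h compound treatment. Data are normalised to DMSO and tetra n-octyl ammonium bromide controls.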

[8] = qHTS assay to identify small molecule agonists of the AP-1 signaling pathway (AID 1159526; calls by dose curve; further: on the % scale 0 is the no-effect control and ±100 the full control effect)
[9] = target: Retinoic acid receptor RXR-alpha (Homo sapiens) (UniProt P19793); experiment: qHTS assay to identify small molecule agonists of the RXR signaling pathway (AID 1159527; calls by dose curve; further: on the % scale 0 is the no-effect control and ±100 the full control effect; nearly all actives have a fitted effect of over 35% in size)
Chain of Retinoic acid receptor RXR-alpha (Homo sapiens) (P19793 whole entry, looked up): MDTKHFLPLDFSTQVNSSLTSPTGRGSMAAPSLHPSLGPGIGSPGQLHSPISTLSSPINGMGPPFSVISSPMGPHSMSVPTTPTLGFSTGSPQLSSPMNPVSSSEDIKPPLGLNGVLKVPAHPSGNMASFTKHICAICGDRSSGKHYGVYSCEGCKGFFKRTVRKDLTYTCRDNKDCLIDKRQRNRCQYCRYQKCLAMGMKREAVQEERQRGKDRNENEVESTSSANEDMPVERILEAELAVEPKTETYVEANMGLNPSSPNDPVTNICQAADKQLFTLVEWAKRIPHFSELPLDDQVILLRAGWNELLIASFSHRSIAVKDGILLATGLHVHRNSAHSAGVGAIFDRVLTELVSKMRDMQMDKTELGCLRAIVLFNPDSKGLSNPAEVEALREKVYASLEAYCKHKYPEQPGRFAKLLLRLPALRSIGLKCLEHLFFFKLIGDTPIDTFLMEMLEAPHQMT
Summary of the method: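 GeneBLAzer RXR-alpha-UAS-bla HEK 293T cells in medium with 2% charcoal-stripped FBS, pre-incubated 5 hr at 37 C, then exposed to compounds 16 hr. Beta-lactamase reporter read by FRET substrate, 2 hr room temperature, 460/530 nm emission.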

[10] = qHTS assay to identify small molecule agonists of the RXR signaling pathway - cell viability counter screen (AID 1159529)
Summary of the method: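 RXR-alpha-UAS-bla HEK 293T cells in medium with 2% charcoal-stripped FBS were preincubated 5 hr, then exposed to compounds for 16 hr at 37 C. Viability was read as CellTiter-Glo luminescence after 30 min at room temperature.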

[11] = qHTS assay to identify small molecule antagonists of the retinoid acid receptor (RAR) signaling pathway - cell viability counter screen (AID 1159551); further: on the % scale 0 is the no-effect control and ±100 the full control effect; nearly all actives have a fitted effect of over 35% in size
Summary of the method: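 ATP-based viability, C3RL4 cells, 6 h at 37 C with 1 uM final retinol co-added after compound; luminescence read 30 min post CellTiter-Glo, RT.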

[12] = qHTS assay to identify small molecule antagonists of the retinoic acid receptor (RAR) signaling pathway (AID 1159552)
Summary of the method: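 RARE-luc C3RL4 cells; cpds + 1 uM (final) retinol, 6 hr, 37 C/5% CO2; luciferase reagent, 30 min RT, luminescence readout. Inhibitors of retinol-driven signal scored.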

[13] = qHTS assay to identify small molecule antagonists of the estrogen related receptor (ERR) signaling pathway from Tox21 library - cell viability counter screen (AID 1224834); further: on the % scale 0 is the no-effect control and ±100 the full control effect; nearly all actives have a fitted effect of over 30% in size
Summary of the method: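 Compounds in DMSO were pinned onto ERR cells that had been incubated for 6 h, and the plates were held at 37 C for 17.5 h. CellTiter-Fluor reagent was then added and fluorescence was measured after 30 min.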

[14] = qHTS assay to identify small molecule agonists of the retinoic acid receptor (RAR) signaling pathway (AID 1159553); further: on the % scale 0 is the no-effect control and ±100 the full control effect
Summary of the method: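 Quantitative high-throughput format: the Tox21 10K library was tested on C3RL4 RARE-luciferase cells for 6 hr at 37 C and 5% CO2, with luminescence measured after a 30 min room-temperature reagent step.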

CCNC(=O)[C@@H]1CCCN1C(=O)[C@H](CCCN=C(N)N)NC(=O)[C@H](CC(C)C)NC(=O)CNC(=O)[C@H](Cc1ccc(O)cc1)NC(=O)[C@H](CO)NC(=O)[C@H](Cc1c[nH]c2ccccc12)NC(=O)[C@H](Cc1cnc[nH]1)NC(=O)[C@@H]1CCC(=O)N1 ([pGlu]HWSYGLRP-NHEt)
inactive: outcome [1] | outcome [2] | outcome [3] | outcome [4] | outcome [5] | Potency [6] | outcome [7] | outcome [8] | Potency [9] | Potency [10] | outcome [11] | Potency [12] | Potency [13]

c1ccc2sc(SN3CCOCC3)nc2c1
inactive: outcome [1] | outcome [2] | outcome [3] | outcome [4] | outcome [5] | Potency [6] | outcome [7] | outcome [8] | Potency [9] | Potency [10] | outcome [11] | Potency [12] | Potency [13]

CCC1C(=O)OCC1Cc1cncn1C (stereo not given)
inactive: outcome [1] | outcome [2] | outcome [3] | outcome [4] | outcome [5] | Potency [6] | outcome [7] | outcome [8] | Potency [9] | Potency [10] | outcome [11] | Potency [12]

NC(N)=NCCN1CCCCCCC1
inactive: viability change, negative = cytotoxic [1] -3.67% [at 0.628 µM] | activity, negative = cytotoxic [2] -1.12% [at 0.628 µM] | activation [3] 2.69% [at 0.628 µM] | activity change, negative = cytotoxicity [4] -3.02% [at 0.628 µM] | activity, negative = cytotoxicity [5] 6.85% [at 0.349 µM] | activity change, negative = inhibition [6] 36.3% [at 0.35 µM] | viability change, negative = cytotoxic [7] 8.04% [at 0.29 µM] | activation [8] -7.76% [at 0.29 µM] | activation [9] 1.89% [at 0.29 µM] | activity change, negative = cytotoxicity [10] -2.51% [at 0.29 µM] | activity change, negative = cytotoxicity [11] -0.855% [at 0.349 µM] | activity, negative = inhibition [12] 16.3% [at 0.349 µM]

CC(C)=CCC/C(C)=C/C#N
inactive: outcome [1] | outcome [2] | outcome [3] | outcome [4] | outcome [5] | Potency [6] | outcome [7] | outcome [8] | Potency [9] | Potency [10] | outcome [11] | Potency [12] | Potency [13]

Cc1c(N)c(=O)n(-c2ccccc2)n1C
inactive: outcome [1] | outcome [2] | outcome [3] | outcome [4] | outcome [5] | Potency [6] | outcome [7] | outcome [8] | Potency [9] | Potency [10] | outcome [11] | Potency [12] | Potency [14] | Potency [13]

OCCc1ccccn1
inactive: outcome [2] | outcome [3] | outcome [4] | outcome [5] | Potency [6] | outcome [7] | outcome [8] | Potency [9] | Potency [10] | outcome [11]

O=C(O)CCCC[P+](c1ccccc1)(c1ccccc1)c1ccccc1
inactive: outcome [2] | outcome [3] | outcome [4] | outcome [5] | Potency [6] | outcome [7] | outcome [8] | Potency [9] | Potency [10] | outcome [11] | Potency [14] | Potency [13]

CC12CCC(C(=O)C1=O)C2(C)C (stereo not given)
inactive: outcome [1] | outcome [2] | outcome [3] | outcome [4] | outcome [5] | Potency [6] | outcome [7] | outcome [8] | Potency [9] | Potency [10] | outcome [11] | Potency [12] | Potency [13]

CC(N)C12CC3CC(CC(C3)C1)C2 (stereo not given)
inactive: outcome [1] | outcome [2] | outcome [3] | outcome [4] | outcome [5] | Potency [6] | outcome [7] | outcome [8] | Potency [9] | Potency [10] | outcome [11] | Potency [12] | Potency [13]
